Structures are written as SMILES. Measured potencies and affinities stand elsewhere.

The subject of one assay is Staphylococcus aureus. The following applies: Concentration 32 ug.mL-1;; ASSAY_TEST Inhibition of Bacterial Growth; detection method Absorption (OD600); MEDIA CAMHB; plate type 384well; NBS; CORNING #3640; time 18 hr.
The next assay concerns Escherichia coli. To be noted: Concentration 32 ug.mL-1;; ASSAY_TEST Inhibition of Bacterial Growth; detection method Absorption (OD600); MEDIA CAMHB; plate type 384well; NBS; CORNING #3640; time 18 hr.

As for `COc1ccc(N(Cc2cccc(C)c2)S(=O)(=O)c2ccc3nnc(C)n3c2)cc1`, the Inhibition (as a rule, the relative decrease from the control value, in per cent) with Staphylococcus aureus is 2.37%; in the assay on Escherichia coli it was -2.14%.
On to `CC(C)(C)NC(=O)Cn1nc2n(Cc3cccs3)c(=O)c3sccc3n2c1=O`, for which the Inhibition is -26.19% with Staphylococcus aureus and -5.05% in the assay on Escherichia coli.
As to `CCC(Sc1nnc2c(=O)n(-c3ccc(F)cc3)ccn12)C(=O)Nc1cc(OC)cc(OC)c1` (centres undefined), the Inhibition with Staphylococcus aureus is given as 15.63%; with Escherichia coli, -3.99%.
As for `CCOc1ccc(-c2nc(CSc3nc4ccccc4n4c(C)nnc34)c(C)o2)cc1`, the Inhibition in the assay on Staphylococcus aureus amounted to 7.53%; in the assay on Escherichia coli it was 1.84%.
Turning to `C=Cc1ccc(CSc2nnc3c(=O)n(-c4cccc(OC)c4)ccn23)cc1`, the results for the Inhibition in the assay on Staphylococcus aureus and in the assay on Escherichia coli were 15.25% and -3.1%, respectively.
As to `COCCCNC(=O)CSc1nnc2c(=O)n(Cc3ccc(F)cc3)ccn12`, the Inhibition in the assay with Staphylococcus aureus is listed as 10.54%; in the assay with Escherichia coli, -1.15%.
Turning to `Cc1nnc2ccc(S(=O)(=O)N(Cc3ccccc3)c3cccc(F)c3)cn12`, the values for the Inhibition in the assay with Staphylococcus aureus and in the assay with Escherichia coli were 2.5% and -6.96%, respectively.
Consider `O=C(CSc1nnc2c(=O)n(-c3ccccc3)ccn12)Nc1cccc(Cl)c1`, for which the Inhibition is recorded as 1.05% in the assay on Staphylococcus aureus and -12.66% in the assay with Escherichia coli.
Regarding `COc1ccc(NC(=O)Cn2nc3c4cc(-c5ccc(C)c(C)c5)nn4ccn3c2=O)cc1`, the Inhibition with Staphylococcus aureus is 11.77%; with Escherichia coli, -2.93%.
As for `CC(C)Cn1c(=O)c2sccc2n2c(=O)n(CC(=O)NC(C)(C)C)nc12`, the figures for the Inhibition in the assay on Staphylococcus aureus and with Escherichia coli were -11.52% and -13.32%, respectively.
On to `Cc1cccc(CSc2nnc3c(=O)n(-c4ccc(Br)cc4)ccn23)c1`, for which the figures for the Inhibition in the assay on Staphylococcus aureus and with Escherichia coli were 20.89% and 1.19%, respectively.
In the case of `Cc1cc(C)c(NC(=O)Cn2nc3c(N4CCCC(C)C4)nccn3c2=O)c(C)c1` (centres undefined), the Inhibition with Staphylococcus aureus is reported as -1.28%; in the assay on Escherichia coli it was -2.83%.

For the origin of these results see ChEMBL document CHEMBL4513146, “CO-ADD screening of Karazin Kharkiv National University (Ukraine) compounds”.
